According to PMC5540273 (PLoS ONE, 2017):

Key:
Details in all cases: concentration: 1 μM, replicates: in singlicate; n = 1
FGFR4 = tested on: FGFR4
FGR = tested on: FGR
FLT1 = tested on: FLT1
FLT3-autoinhibited = tested on: FLT3-autoinhibited
FLT3 = tested on: FLT3
FLT4 = tested on: FLT4
FRK = tested on: FRK
FYN = tested on: FYN
GAK = tested on: GAK
GCN2(Kin.Dom.2,S808G) = tested on: T1, GCN2(Kin.Dom.2,S808G)
T1 construct: gene EIF2AK4

GRK1 = tested on: GRK1
GRK2 = tested on: T2, GRK2
T2 construct: gene ADRBK1

GRK3 = tested on: T3, GRK3
T3 construct: gene ADRBK2

GRK4 = tested on: GRK4
GRK7 = tested on: GRK7
GSK3A = tested on: GSK3A
GSK3B = tested on: GSK3B
HASPIN = tested on: T4, HASPIN
T4 construct: gene GSG2

HCK = tested on: HCK
HIPK1 = tested on: HIPK1
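Further: KINOMEscan kinase panel screen.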

SMILES	%Inh (FGFR4)	%Inh (FGR)	%Inh (FLT1)	%Inh (FLT3-autoinhibited)	%Inh (FLT3)	%Inh (FLT4)	%Inh (FRK)	%Inh (FYN)	%Inh (GAK)	%Inh (GCN2(Kin.Dom.2,S808G))	%Inh (GRK1)	%Inh (GRK2)	%Inh (GRK3)	%Inh (GRK4)	%Inh (GRK7)	%Inh (GSK3A)	%Inh (GSK3B)	%Inh (HASPIN)	%Inh (HCK)	%Inh (HIPK1)
Cc1ccc(NC(=O)c2cccc(C#N)c2)cc1-c1ccc(C(=O)Nc2ccncc2)cc1 [GSK1398463]	25%	47%	33%	21%	0%	12%	92.9%	22%	14%	0%	0%	0%	20%	11%	0%	20%	9%	0%	37%	0%
CNc1nccc(-c2c(-c3ccc(F)cc3)ncn2CCCN2CCOCC2)n1 [SB-222516]	0%	10%	1%	14%	15%	5%	0%	0%	0%	0%	22%	0%	23%	0%	0%	0%	14%	8%	0%	0%
N#Cc1ccc(Oc2ccc(Nc3ncnc4cc[nH]c34)cc2Cl)cc1	27%	22%	8%	15%	10%	0%	23%	20%	17%	10%	27%	0%	7%	12%	14%	19%	0%	0%	21%	32%
Cn1ccc2ncnc(Oc3ccc(NC(=O)Nc4cccnc4)c(Cl)c3)c21	0%	0%	2%	0%	0%	37%	0%	0%	0%	0%	13%	0%	0%	1%	14%	0%	3%	0%	8%	13%
C[C@H]1CC[C@@H](C(=O)Nc2ccccc2)CN1c1cc(-c2ccc3c(N)n[nH]c3c2)nc(N)n1 [GSK2283293]	0%	27%	13%	0%	0%	4%	5%	0%	0%	0%	0%	0%	31%	25%	0%	0%	0%	0%	3%	22%
CCC(CC)(CC)n1cnc2c(N)ncnc21 [SKF-97620]	4%	4%	4%	19%	11%	0%	23%	7%	3%	0%	40%	16%	0%	8%	14%	0%	35%	9%	9%	17%
Cl.Fc1ccccc1COc1ccc(Nc2ncnc3ccc(-c4nnc(C(F)(F)F)o4)cc23)cc1Cl [GW424170]	0%	6%	18%	0%	0%	3%	0%	0%	0%	0%	0%	0%	0%	0%	0%	17%	0%	0%	0%	1%
CS(=O)(=O)CCNCc1ccc(-c2ccc3ncnc(Nc4ccc(OCc5ccccc5)c(Cl)c4)c3c2)o1.Cl [GW574783]	0%	9%	26%	0%	11%	0%	0%	14%	0%	16%	2%	1%	20%	0%	0%	8%	1%	30%	18%	0%
CNc1nccc(-c2c(-c3ccc(F)cc3)ncn2C2CCN(C)CC2)n1 [SB-222903]	0%	0%	0%	0%	0%	0%	0%	0%	6%	3%	0%	90%	0%	0%	0%	3%	0%	6%	26%	10%
COc1cc2ncnc(Nc3ccc(OCc4ccccc4Br)c(Cl)c3)c2cc1OC.Cl [GI261590]	9%	43%	23%	0%	0%	0%	6%	0%	0%	24%	0%	0%	41%	0%	0%	0%	10%	34%	25%	0%
